Results as given in PubChem BioAssay (Tox21).
Inconclusive results are not listed. Where a call stands in place of a potency, no number is given. Activity calls are given as the source filed them. Unless noted, the call rests on the fitted dose curve; in most records, active means well fitted curve in the direction sought with a large enough effect in the repeat runs; inconclusive means weak or mixed curves; inactive means no such curve, though single readings can be large; an effect the other way counts as inactive or inconclusive.

How the values were obtained:
[1] = qHTS assay to test for compound auto fluorescence at 535 nm (green) in HEK293 cells (AID 720680)
[2] = qHTS assay to test for compound auto fluorescence at 460 nm (blue) in HEK293 cell free culture (AID 720681); further: potency means the concentration at half of the fitted maximal effect
Method in brief: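 Compounds were added to cell-free DMEM with 10% FBS and fluorescence read directly. The blue channel used 405 nm excitation and 460 nm emission, with triamterene as the reference fluorophore.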

[3] = qHTS assay to test for compound auto fluorescence at 535 nm (green) in HEK293 cell free culture (AID 720682)
Method in brief: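 Green-channel intensity (Ex/Em 485/535 nm) was recorded from compound-treated wells containing only DMEM with 10% FBS. Fluorescein provided the equivalency standard.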

[4] = qHTS assay to test for compound auto fluorescence at 590 nm (red) in HEK293 cell free culture (AID 720683)
Method in brief: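 Cell-free wells of DMEM with 10% FBS received compound, and intrinsic fluorescence was read at excitation/emission 540/590 nm. Values expressed as equivalence to Rose Bengal sodium.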

[5] = qHTS assay to test for compound auto fluorescence at 590 nm (red) in HepG2 cell free culture (AID 720684)
Method in brief: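 Auto fluorescence equivalency versus Rose Bengal sodium, red channel Ex/Em 540/590 nm; compounds in cell-free MEM/10% FBS; DMSO vehicle control.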

[6] = qHTS assay to test for compound auto fluorescence at 460 nm (blue) in HepG2 cell free culture (AID 720685); further: potency means the concentration at half of the fitted maximal effect
Method in brief: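 Cell-free plates of MEM plus 10% FBS received 23 nL compound or DMSO vehicle; blue-channel (405/460 nm) intensity scored against triamterene as reference fluorophore.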

[7] = qHTS assay to test for compound auto fluorescence at 535 nm (green) in HepG2 cell free culture (AID 720686)
[8] = qHTS assay for identifying genotoxic compounds that show differential cytotoxicity against isogenic chicken DT40 cell lines with known DNA damage response pathways - Rev3 mutant cell line (AID 743014); further: nearly all actives have a fitted effect of over 55% in size; further: potency means the concentration at half of the fitted maximal effect
[9] = qHTS assay for identifying genotoxic compounds that show differential cytotoxicity against isogenic chicken DT40 cell lines with known DNA damage response pathways - Rad54/Ku70 mutant cell line (AID 743015); further: nearly all actives have a fitted effect of over 60% in size; further: potency means the concentration at half of the fitted maximal effect
[10] = qHTS assay to identify small molecule antagonists of the androgen receptor (AR) signaling pathway - cell viability counter screen (AID 743033; further: nearly all actives have a fitted effect of over 45% in size; further: potency means the concentration at half of the fitted maximal effect)
[11] = qHTS assay to identify small molecule antagonists of the glucocorticoid receptor (GR) signaling pathway - cell viability counter screen (AID 720693); further: nearly all actives have a fitted effect of over 55% in size
[12] = qHTS assay for identifying genotoxic compounds that show differential cytotoxicity against isogenic chicken DT40 cell lines with known DNA damage response pathways - wild type cell line (AID 743012); further: nearly all actives have a fitted effect of over 60% in size; further: potency means the concentration at half of the fitted maximal effect
Method in brief: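 Endpoint: CellTiter-Glo luminescence, 30 min RT. Cells: wild type DT40, 300/well. Exposure: compounds in DMSO, 40 h, 37 C/5% CO2, after ~0.5 h pre-incubation.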

[13] = qHTS assay to identify small molecule antagonists of the androgen receptor (AR) signaling pathway using the MDA cell line - cell viability counter screen (AID 743041; further: nearly all actives have a fitted effect of over 45% in size; further: potency means the concentration at half of the fitted maximal effect)
Method in brief: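 Compound exposure lasted 16 h at 37C in MDA-kb2 AR-luc cells stimulated with R1881. Protease-based CellTiter-Fluor reagent was applied for the final 30 min and fluorescence measured.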

[14] = target: Glucocorticoid receptor (Homo sapiens) (UniProt P04150); assay: qHTS assay to identify small molecule agonists of the glucocorticoid receptor (GR) signaling pathway (AID 720691; active means well fitted activation curve with a large enough effect in the signal ratio in the repeat runs, not every such curve was filed as active; the % refers to the signal ratio); conditions: GR-bla HeLa, beta-lactamase reporter ratio, 18 h; activation: at 62.4 µM (top of the series)
Glucocorticoid receptor (Homo sapiens), sequence (P04150 whole entry, looked up): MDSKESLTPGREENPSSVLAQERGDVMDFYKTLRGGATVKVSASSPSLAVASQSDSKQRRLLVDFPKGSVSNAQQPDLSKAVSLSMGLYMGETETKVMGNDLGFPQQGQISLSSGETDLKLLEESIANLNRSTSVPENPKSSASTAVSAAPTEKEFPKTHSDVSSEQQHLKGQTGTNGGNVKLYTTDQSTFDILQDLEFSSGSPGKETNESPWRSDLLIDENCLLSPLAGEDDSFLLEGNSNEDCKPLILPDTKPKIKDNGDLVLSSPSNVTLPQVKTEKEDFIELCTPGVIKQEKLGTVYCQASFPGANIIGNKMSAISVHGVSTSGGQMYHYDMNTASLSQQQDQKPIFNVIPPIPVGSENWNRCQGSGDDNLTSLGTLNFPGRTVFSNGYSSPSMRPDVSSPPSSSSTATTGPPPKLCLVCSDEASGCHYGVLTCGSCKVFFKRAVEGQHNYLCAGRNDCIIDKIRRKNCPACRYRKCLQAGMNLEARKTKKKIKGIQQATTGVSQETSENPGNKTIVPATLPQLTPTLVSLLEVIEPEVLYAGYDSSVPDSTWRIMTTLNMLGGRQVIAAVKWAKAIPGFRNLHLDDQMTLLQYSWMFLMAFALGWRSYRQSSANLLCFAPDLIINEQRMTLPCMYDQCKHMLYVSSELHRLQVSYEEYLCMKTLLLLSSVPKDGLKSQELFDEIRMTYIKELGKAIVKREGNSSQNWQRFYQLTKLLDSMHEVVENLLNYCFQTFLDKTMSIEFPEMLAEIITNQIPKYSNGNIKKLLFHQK
Method in brief: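 Measures GR pathway activation through a GRE-beta-lactamase reporter stably integrated in HeLa cells, with 18 h compound treatment at 37 C and fluorescence detection using a FRET substrate.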

[15] = target: Glucocorticoid receptor (Homo sapiens) (UniProt P04150); assay: qHTS assay to identify small molecule antagonists of the glucocorticoid receptor (GR) signaling pathway (AID 720692; active means well fitted inhibition curve with a large enough effect in the signal ratio in the repeat runs, not every such curve was filed as active; the % refers to the signal ratio)
Method in brief: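 Tox21 10K library screened in concentration-response for blockade of dexamethasone (5 nM final)-induced GRE-bla reporter activity in HeLa cells; 18 h treatment, fluorescence read.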

[16] = target: Androgen receptor (Homo sapiens) (UniProt P10275); assay: qHTS assay to identify small molecule antagonists of the androgen receptor (AR) signaling pathway using the MDA cell line (AID 743042; further: nearly all actives have a fitted effect of over 55% in size)
Androgen receptor (Homo sapiens), sequence (P10275 whole entry, looked up): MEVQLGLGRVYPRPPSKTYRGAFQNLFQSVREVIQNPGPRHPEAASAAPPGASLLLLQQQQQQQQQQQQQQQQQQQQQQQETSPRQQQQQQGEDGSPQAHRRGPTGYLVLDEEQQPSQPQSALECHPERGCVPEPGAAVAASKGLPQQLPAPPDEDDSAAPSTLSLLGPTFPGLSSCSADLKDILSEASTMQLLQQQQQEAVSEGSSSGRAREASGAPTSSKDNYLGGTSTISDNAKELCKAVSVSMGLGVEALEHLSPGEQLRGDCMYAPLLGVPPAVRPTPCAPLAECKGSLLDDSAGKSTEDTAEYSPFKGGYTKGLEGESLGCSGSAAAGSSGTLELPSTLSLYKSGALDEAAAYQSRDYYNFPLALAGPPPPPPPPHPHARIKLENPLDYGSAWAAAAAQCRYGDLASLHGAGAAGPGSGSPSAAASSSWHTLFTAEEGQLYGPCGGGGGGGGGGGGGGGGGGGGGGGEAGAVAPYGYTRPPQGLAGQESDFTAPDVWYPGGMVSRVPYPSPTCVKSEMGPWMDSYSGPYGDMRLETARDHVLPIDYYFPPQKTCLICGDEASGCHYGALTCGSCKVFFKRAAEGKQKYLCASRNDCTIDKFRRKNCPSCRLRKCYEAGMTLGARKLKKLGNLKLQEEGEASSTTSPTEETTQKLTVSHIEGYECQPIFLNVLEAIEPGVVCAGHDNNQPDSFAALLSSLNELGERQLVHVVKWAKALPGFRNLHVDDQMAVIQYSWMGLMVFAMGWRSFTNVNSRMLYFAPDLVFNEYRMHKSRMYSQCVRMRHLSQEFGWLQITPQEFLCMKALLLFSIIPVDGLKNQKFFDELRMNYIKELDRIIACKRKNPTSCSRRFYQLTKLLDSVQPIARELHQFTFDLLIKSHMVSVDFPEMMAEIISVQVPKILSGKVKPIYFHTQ
Method in brief: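 MDA-kb2 breast carcinoma cells carrying MMTV-luciferase (AR/GR responsive) were co-treated with compounds and the agonist R1881 for 16 h at 37C. Inhibition read as ONE-Glo luminescence; CellTiter-Fluor fluorescence measured in parallel for cytotoxicity.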

[17] = qHTS assay to test for compound auto fluorescence at 460 nm (blue) in HepG2 cells (AID 720687)
Method in brief: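 HepG2 cells in MEM with 10% FBS, attached overnight at 37 C, were exposed to compound or DMSO for 1 hr at 37 C, 5% CO2. Blue fluorescence was read at 405/460 nm, with triamterene as reference fluorophore.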

[18] = target: Androgen receptor (Homo sapiens) (UniProt P10275); assay: qHTS assay to identify small molecule antagonists of the androgen receptor (AR) signaling pathway (AID 743035; active means well fitted inhibition curve with a large enough effect in the signal ratio in the repeat runs, not every such curve was filed as active; the % refers to the signal ratio)
Method in brief: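 R1881 agonist challenge of a HEK293 UAS-beta-lactamase AR reporter line in the presence of compound (16 h, 37C); signal taken as FRET fluorescence after 2 h with LiveBLAzer B/G substrate at room temperature.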

[19] = target: Androgen receptor (Homo sapiens) (UniProt P10275); assay: qHTS assay to identify small molecule agonists of the androgen receptor (AR) signaling pathway (AID 743036; active means well fitted activation curve with a large enough effect in the signal ratio in the repeat runs, with a control signal flat, not every such curve was filed as active; the % refers to the signal ratio)
Method in brief: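 Cell-based FRET reporter assay: HEK293 line with a UAS-beta-lactamase construct, compounds added in DMSO, 16 h exposure at 37C, then 2 h substrate step at room temperature and fluorescence intensity read.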

[20] = target: Androgen receptor (Homo sapiens) (UniProt P10275); assay: qHTS assay to identify small molecule agonists of the androgen receptor (AR) signaling pathway using the MDA cell line (AID 743040; further: nearly all actives have a fitted effect of over 20% in size)
Method in brief: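 Testing was done with the MDA-kb2 AR-luc line, a human breast carcinoma stably transfected with MMTV-luciferase containing AR and GR response elements. Cells were exposed 16 h at 37C before ONE-Glo luminescence detection.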
Tags describe the fitted curve by direction and shape or compound fluorescence and quenching.

SMILES	outcome [1]	Potency [2]	outcome [3]	outcome [4]	outcome [5]	Potency [6]	Potency [7]	Potency [8]	Potency [9]	Potency [10]	Potency [11]	Potency [12]	Potency [13]	Potency [14]	Potency [15]	Potency [16]	Potency [17]	Potency [18]	Potency [19]	Potency [20]
COc1cccc(-c2ccc(/C=C\CN3CCCCCC3)cc2Cl)c1	inactive	inactive	inactive	inactive	inactive	inactive	inactive	0.483 µM (active)	2.16 µM (active)	38.7 µM (active)										
Cc1ccc(Cl)c(N)c1Cl	inactive	inactive	inactive	inactive	inactive	inactive	inactive	68.6 µM (active)	inactive	inactive	inactive	61.1 µM (active)	inactive							
CCCCCCCC/C=C\CCCCCCCC(=O)N(CCO)CCO	inactive	inactive	inactive	inactive	inactive	inactive	inactive	17.2 µM (active)	13.6 µM (active)			15.3 µM (active)	43.1 µM (active)							
Cc1ccc2nc(-c3ccc(N)cc3)sc2c1S(=O)(=O)O	inactive	15.8 µM (active)	inactive	inactive	inactive	25.1 µM [fluorescent] (active)	inactive	inactive	26.9 µM (active)	inactive	inactive		inactive	inactive	inactive	inactive				
CO/N=C(\C(=O)N[C@@H]1C(=O)N2C(C(=O)[O-])=C(C[n+]3ccc(N)n3CCO)CS[C@H]12)c1csc(N)n1	inactive	inactive	inactive	inactive	inactive	inactive		inactive	inactive	inactive	inactive	inactive	inactive	inactive	inactive		inactive			
CC/C=C\C/C=C\C/C=C\C/C=C\C/C=C\CCCC(=O)O	inactive	inactive	inactive	inactive	inactive	inactive	inactive	inactive	inactive	inactive	inactive		inactive	inactive						
CN(C)CCc1c[nH]c2ccc(Cn3cncn3)cc12	inactive	inactive	inactive	inactive	inactive	inactive	inactive	inactive	inactive	inactive	inactive	inactive	inactive			inactive		inactive	inactive	inactive
CC(=O)O[C@H]1C[C@@H]2CC[C@@H]3[C@H](CC[C@@]4(C)[C@H]3C[C@H]([N+]3(C)CCCCC3)[C@@H]4OC(C)=O)[C@@]2(C)C[C@@H]1[N+]1(C)CCCCC1	inactive	inactive	inactive	inactive	inactive	inactive	inactive	inactive	inactive	inactive	inactive	inactive	inactive	inactive	inactive					
C[C@@H]1C[C@H]2[C@@H]3C[C@H](F)C4=CC(=O)C=C[C@]4(C)[C@@]3(Cl)[C@@H](O)C[C@]2(C)[C@H]1C(=O)COC(=O)C(C)(C)C	inactive	inactive	inactive	inactive	inactive	inactive	inactive		inactive	inactive	inactive	inactive	inactive							
O=C1CC[C@@H](C(=O)N[C@H]2C[C@@H]2c2ccccc2)N1	inactive	inactive	inactive	inactive	inactive	inactive	inactive	inactive	inactive	inactive	inactive	inactive	inactive	inactive						
CCOc1ccc(NC(=S)Nc2ccc(OCC)cc2)cc1	inactive	inactive	inactive	inactive	inactive	inactive	inactive	inactive		inactive	inactive	inactive	inactive							
NCC1CCC(C(=O)O)CC1 (stereo not given)	inactive	inactive	inactive	inactive	inactive	inactive	inactive	inactive	inactive		inactive		inactive							
O=C(O)[C@H]1CN(C/C=C/P(=O)(O)O)CCN1	inactive	inactive	inactive	inactive	inactive	inactive	inactive		inactive	inactive	inactive	inactive		inactive	inactive					
CCc1cn([C@H]2C[C@H](O)[C@@H](CO)O2)c(=O)[nH]c1=O	inactive	inactive	inactive	inactive	inactive	inactive		inactive	inactive	inactive	inactive	inactive	inactive	inactive	inactive		inactive			
CC(C)NCC1CCc2cc(CO)c([N+](=O)[O-])cc2N1 (stereo not given)	inactive	inactive	inactive	inactive	inactive	inactive		inactive	inactive	inactive	inactive	inactive	inactive	inactive	inactive	inactive	inactive	inactive	inactive	inactive
